Source: PubChem BioAssay
Most compounds without a hit are left out; they make up all but 12% or so of the library.
HP1b chromo inh = blocks HP1-beta chromodomain binding to methylated histone tails. AID 540317. 0.56% of 390,000 active. AlphaScreen HP1-beta / biotin-H3K9me3 peptide binding. Potency, µM (titrated, usually from 114 µM), inactives show at the top dose activity change, negative = inhibition, usual class: inhibitors; note: nearly all actives have a fitted effect of over 70% in size
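HP1-beta protein (50 nM final) preincubated 30 min at room temperature with biotinylated H3(1-18)K9me3 peptide (50 nM) in PBS pH 7.4, 0.01% Tween-20, then compound added for 30 min. AlphaScreen streptavidin donor/nickel chelate acceptor beads (10 ug/mL final), 30 min dark, luminescence read.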
L3MBTL1 inh = inhibitors of human L3MBTL1. AlphaScreen L3MBTL1–H3K9me1 peptide binding. 0.66% of 230,000 active. Potency, µM (series often up to 57.1 µM), for inactives: at the highest dose activity, negative = inhibition, usual class: inhibitors; note: % is set by controls: 0 for no effect and ±100 for the full control effect; nearly all actives have a fitted effect of over 60% in size
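AlphaScreen assay: L3MBTL1 (50 nM final) was preincubated 30 min at room temperature with biotinylated H3(1-15)K9me1 peptide (75 nM final), then 30 min with library compounds; streptavidin donor and nickel chelate acceptor beads (10 ug/mL final) added, 30 min dark.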
JMJD2A Tudor inh = blocks the human JMJD2A Tudor domain; O75164; AlphaScreen JMJD2A-Tudor / H3K4me3 peptide binding; Potency, µM (titrated, usually from 114 µM), for inactives: at the highest dose activity change, negative = inhibition, actives largely listed as inhibitors; 4.4% of 390,000 active; AID 504339; note: % is set by controls: 0 for no effect and ±100 for the full control effect; nearly all actives have a fitted effect of over 50% in size
BAZ2B inh = blocks human BAZ2B | 4.4% of 360,000 active | Q9UIF8 | AlphaScreen BAZ2B-H3K14Ac peptide displacement | Potency, µM (top dose mostly 114 µM), without a hit: at the top dose activity change, negative = inhibition, actives largely listed as inhibitors; note: % is set by controls: 0 for no effect and ±100 for the full control effect; nearly all actives have a fitted effect of over 60% in size
Target sequence (Q9UIF8 whole entry, looked up): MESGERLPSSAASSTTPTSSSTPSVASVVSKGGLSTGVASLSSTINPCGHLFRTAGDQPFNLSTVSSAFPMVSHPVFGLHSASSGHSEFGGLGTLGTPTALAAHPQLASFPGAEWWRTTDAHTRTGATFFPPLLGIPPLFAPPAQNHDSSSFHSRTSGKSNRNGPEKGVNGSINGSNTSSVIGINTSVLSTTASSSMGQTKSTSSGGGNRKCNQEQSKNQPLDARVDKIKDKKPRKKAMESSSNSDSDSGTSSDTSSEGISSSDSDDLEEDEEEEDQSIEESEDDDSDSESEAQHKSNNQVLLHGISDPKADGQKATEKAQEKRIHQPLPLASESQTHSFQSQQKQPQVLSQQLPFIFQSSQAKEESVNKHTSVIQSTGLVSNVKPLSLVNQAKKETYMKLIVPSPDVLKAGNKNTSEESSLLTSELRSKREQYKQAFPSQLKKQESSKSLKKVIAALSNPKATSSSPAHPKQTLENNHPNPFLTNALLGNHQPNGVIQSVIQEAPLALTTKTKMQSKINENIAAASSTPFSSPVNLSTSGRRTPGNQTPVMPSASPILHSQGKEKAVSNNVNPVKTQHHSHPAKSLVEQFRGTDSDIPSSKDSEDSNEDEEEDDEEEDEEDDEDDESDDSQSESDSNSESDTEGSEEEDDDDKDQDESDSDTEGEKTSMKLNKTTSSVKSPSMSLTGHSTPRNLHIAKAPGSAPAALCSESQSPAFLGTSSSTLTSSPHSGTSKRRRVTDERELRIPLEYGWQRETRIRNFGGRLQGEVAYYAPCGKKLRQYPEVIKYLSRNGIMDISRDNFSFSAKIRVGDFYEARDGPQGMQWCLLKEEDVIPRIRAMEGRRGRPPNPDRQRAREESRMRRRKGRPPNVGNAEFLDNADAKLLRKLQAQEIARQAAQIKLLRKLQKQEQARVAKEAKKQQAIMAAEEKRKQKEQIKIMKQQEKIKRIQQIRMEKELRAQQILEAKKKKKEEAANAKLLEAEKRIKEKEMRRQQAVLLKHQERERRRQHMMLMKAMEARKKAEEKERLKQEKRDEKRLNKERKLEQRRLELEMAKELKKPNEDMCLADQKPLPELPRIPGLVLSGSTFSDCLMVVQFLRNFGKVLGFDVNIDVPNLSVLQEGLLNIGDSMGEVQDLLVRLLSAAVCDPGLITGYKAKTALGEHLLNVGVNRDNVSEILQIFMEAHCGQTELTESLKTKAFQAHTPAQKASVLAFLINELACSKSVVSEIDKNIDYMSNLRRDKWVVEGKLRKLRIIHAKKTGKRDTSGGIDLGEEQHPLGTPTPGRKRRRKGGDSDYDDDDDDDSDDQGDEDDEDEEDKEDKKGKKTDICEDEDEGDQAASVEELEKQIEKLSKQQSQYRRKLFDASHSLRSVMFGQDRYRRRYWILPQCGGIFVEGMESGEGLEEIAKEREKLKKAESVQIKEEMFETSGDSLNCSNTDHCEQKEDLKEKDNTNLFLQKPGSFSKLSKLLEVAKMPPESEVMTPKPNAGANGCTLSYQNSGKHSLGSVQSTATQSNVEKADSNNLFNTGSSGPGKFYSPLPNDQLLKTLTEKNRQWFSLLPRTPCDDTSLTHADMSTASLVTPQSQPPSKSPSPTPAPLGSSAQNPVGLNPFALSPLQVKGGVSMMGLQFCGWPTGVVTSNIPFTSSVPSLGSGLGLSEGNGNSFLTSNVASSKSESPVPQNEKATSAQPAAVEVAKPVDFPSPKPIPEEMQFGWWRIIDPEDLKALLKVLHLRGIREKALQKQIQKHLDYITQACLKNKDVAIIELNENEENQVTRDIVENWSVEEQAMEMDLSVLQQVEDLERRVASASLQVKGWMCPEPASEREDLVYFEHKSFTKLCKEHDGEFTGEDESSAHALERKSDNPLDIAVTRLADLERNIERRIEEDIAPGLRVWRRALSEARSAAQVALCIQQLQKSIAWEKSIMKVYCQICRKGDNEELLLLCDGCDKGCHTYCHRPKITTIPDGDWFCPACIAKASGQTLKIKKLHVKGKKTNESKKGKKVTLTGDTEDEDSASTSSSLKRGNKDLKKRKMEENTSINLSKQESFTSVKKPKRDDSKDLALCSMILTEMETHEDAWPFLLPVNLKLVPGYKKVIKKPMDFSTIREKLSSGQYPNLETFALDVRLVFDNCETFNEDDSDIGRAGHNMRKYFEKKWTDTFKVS
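AlphaScreen luminescence quantifies BAZ2B engagement of H3K14Ac peptide; the protein and biotinylated peptide are both at 50 nM final, buffer PBS pH 7.4 with 0.01% Tween-20, all steps at room temperature.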
Sfp inh = blocks B. subtilis Sfp PPTase activity; Biochemical Sfp PPTase activity, qHTS; AID 1490; Potency, µM, without a hit: largest response in the series, negative = inhibition, hits mostly inhibitors; Q9F4F7; 3.5% of 310,000 active;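 note: the enzyme is Sfp with the accession as filed and its product quenches rhodamine fluorescence; 0% = enzyme reaction without inhibitor and -100% = no enzyme wells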
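Compounds were incubated with enzyme (final 15 nM) for 15 min at room temperature before substrate addition started the reaction. Fluorescence at 525 nm excitation, 598 nm emission was recorded immediately and after 30 minutes.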
G9a inh = blocks human histone lysine methyltransferase G9a | Q96KQ7 | G9a H3K9 monomethylation, AlphaScreen, 2 h | Potency, µM (top dose mostly 102 µM), inactives show at the top dose activity, negative = inhibition, actives largely listed as inhibitors | 8.8% of 350,000 active | AID 504332; note: % is set by controls: 0 for no effect and ±100 for the full control effect; nearly all actives have a fitted effect of over 75% in size
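AlphaScreen detection with an anti-monomethyl H3K9 antibody quantified product after a 2 h room-temperature reaction containing 500 nM biotinylated H3K9 peptide, 20 µM SAM and 20 nM enzyme, which had been preincubated 15 min with compound.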
Numbers without * were called inactive; ? = inconclusive; . = not tested or not shown; [ ] = dose if it differs, or a comment. Calls come from the whole dose curve; as a rule, active = well fitted curve in the direction sought with a large enough effect; inconclusive = small, poorly fitted or top-dose-only effect, or another doubt; inactive = no such curve, though single readings can be large; an effect the other way counts as inactive or inconclusive. Potency is the fitted concentration of half-maximal effect.

SMILES	HP1b chromo inh	L3MBTL1 inh	JMJD2A Tudor inh	BAZ2B inh	Sfp inh	G9a inh
CC(=O)OC1CC[C@]2(C)C(CC(OC(C)=O)[C@]3(C)C2CC[C@@]2(C)C(c4ccoc4)OC(=O)C4O[C@]432)C1(C)C (some centres undefined)	.	.	.	.	11.2%	-50.2%[2.33 µM]
Cc1ccc2[nH]c3nc(NN)nnc3c2c1	38.0%	?	50.1µM*	3.55µM*	8.8%	.
O=C(CC1C(=O)N(c2ccc(F)cc2)C(=O)N1Cc1cccnc1)Nc1ccc(F)cc1 (centres undefined)	30.7%	.	-5.2%	-6.3%	.	-30.4%[59 µM]
COc1ccc(Br)cc1CNC(=O)C(C)n1nc(C)n2c(cc3occc32)c1=O (centres undefined)	27.3%	.	-19.3%	0.3%	.	6.5%[59 µM]
NC(CCC(=O)N[C@@H](CS)C(=O)NCC(=O)O)C(=O)O (some centres undefined)	.	.	.	.	-1.1%	-3.6%[2.33 µM]
O=C(NCc1ccccc1)C1(C(F)(F)F)C/C(=C/Cc2ccccc2)CCCO1 (centres undefined)	7.9%	.	-18.6%	.	-9.8%	.
Cc1ccccc1NC(=O)CN1C(=O)S/C(=C/c2cccnc2)C1=O	40.7%	.	-16.5%	0.2%	-11.0%	-23.1%
O=C1CCCC2=C1C1(CCS(=O)(=O)C1)N=C(Nc1nc3ccccc3o1)N2 (centres undefined)	.	.	-16.3%	.	.	.
COc1ccc2c(c1)c1c(c(=O)n(-c3ccccc3C)c(=O)n1CC(=O)Nc1c(C)cccc1C)n2C	21.0%	.	-5.2%	-10.0%	.	-17.4%[59 µM]
CC(C)(C)OC(=O)N1Cc2ccccc2C[C@H]1C(=O)N1CCC[C@H]1C(=O)O	6.3%	.	-2.7%	1.9%	8.2%	17.8µM*
O=c1oc2ccc3ccccc3c2cc1-c1nnc(Nc2cccc(C(F)(F)F)c2)s1	12.4%	.	-11.1%	1.9%	.	?
CCN(CC)CCOc1cccc(C(C)C)c1	?	10.1%	6.31µM*	?	-6.5%	?
CCc1cccc(NC(=O)CCS(=O)(=O)c2ccc3nc(C)sc3c2)c1	27.7%	.	-20.5%	-16.4%	.	11.2µM*
CS(=O)(=O)N1CCC[C@@]2(CCN(Cc3nccs3)C2)C1	.	.	.	.	9.0%	-20.8%[12.7 µM]
O=C(NN1C(=O)/C(=C/c2ccc(O)cc2)SC1=S)c1cccc(O)c1	-14.9%	-10.1%	?	?	27.2%	44.7µM*
CC[n+]1c(C)n(-c2ccccc2)c2ccc(C(=O)OC)cc21	27.5%	6.1%	-1.9%	?	9.7%	.
CC(=O)Nc1nc(C)cs1	29.0%	3.0%	-9.6%	-14.3%	13.3%	7.0%
Cc1sc(NC(=O)COc2ccccc2)c(C#N)c1C	?	.	-22.4%	-21.2%	22.4µM*	10µM*
COc1cccc(NC(=O)CN(C)C(=O)c2ccccc2OCc2c(C)noc2C)c1	8.9%	-1.5%	-7.8%	10.1%	.	7.94µM*
N=c1c(C(=O)NCc2ccco2)cc2c(=O)n3ccccc3nc2n1Cc1ccc(Cl)cc1	3.7%	-9.0%	-18.4%	-26.5%	50.1µM*	?
O=S1(=O)C2CC3C=CC2(CN1Cc1cccc(F)c1)O3 (centres undefined)	44.1%	.	3.4%	.	7.8%	.
COc1cc(NS(=O)(=O)c2ccc(NC(=O)COc3ccc(Cl)cc3Cl)cc2)nc(OC)n1	87.6%	.	4.2%	6.2%	.	?
Clc1cccc(Nc2nc(-c3ccncc3)cs2)c1	15.5%	6.6%	-3.6%	-15.0%	4.4%	-34.4%
COc1ccc(C)cc1NC(=O)N1CCC(CN2CCC(C)CC2)CC1	16.5%	.	-7.3%	-7.1%	.	-14.2%[59 µM]
COc1cc(OC)c(NC(=S)NCc2ccccc2)cc1Cl	-7.1%	.	-24.4%	-1.1%	-0.9%	?
SMILES	HP1b chromo inh	L3MBTL1 inh	JMJD2A Tudor inh	BAZ2B inh	Sfp inh	G9a inh
Cc1ccc(-n2nc(C(=O)N3CCN(c4ccccc4)CC3)c(=O)n(C)c2=O)cc1	35.2%[57 µM]	.	-22.7%	-13.4%	.	13.1%[59 µM]
Cc1ccc(C(C(=O)NCc2ccco2)N(C(=O)Cn2nnc3ccccc32)c2ccccc2)o1 (centres undefined)	-18.7%	-5.7%	-33.8%	-7.6%	-13.0%	44.7µM*
COCCNC(=S)N(CCc1c(C)[nH]c2ccc(F)cc12)Cc1ccco1	-4.7%	.	-35.1%	70.8µM*	-6.6%	?
O=C1N/C(=N\S(=O)(=O)c2ccccc2)S/C1=C\c1cc([N+](=O)[O-])ccc1O	6.2%	.	-17.4%	-19.6%	12.7%	?
COc1ccc(-c2nn(-c3cccc(F)c3)c3c2cnc2cc(OC)c(OC)cc23)cc1	20.8%	.	-9.3%	-7.7%	.	28.2%[59 µM]
CCCCCCCCS(=O)CCC(=O)O (centres undefined)	39.3%	.	0.7%	-9.0%	5.2%	22.4µM*
O=C(COc1ccc(Br)cc1)Nc1cccc2cccnc12	40.9%	.	67.0%	12.0%	.	25.9%[59 µM]
CN(C)CCN(C(=O)c1cccc(N2C(=O)CCC2=O)c1)c1nc2ccc(Br)cc2s1	9.7%	.	-9.6%	-5.3%	2.3%	?
Cc1oc(-c2ccc(F)cc2)nc1CN(Cc1ccccn1)CC1CCCO1 (centres undefined)	?	-18.1%	20µM*	-13.7%	-0.3%	0.9%
Fc1ccc(C(c2nnnn2Cc2ccco2)N2CCN(C3CCCCC3)CC2)cc1 (centres undefined)	20.8%	.	-1.7%	0.2%	13.6%	-9.3%[12.7 µM]
CCOc1ccc2nc(SCC(=O)Nc3ccc4c(c3)OCCO4)[nH]c2c1	16.0%	.	-28.1%	?	8.7%	5.0%[12.7 µM]
COc1cccc(CNc2ccc3nc(-c4ccc(N)cc4)c(OC)n3n2)c1	.	.	.	.	16.0%	16.8%[59 µM]
O=c1[nH]cnc(O)c1C(c1ccc2c(c1)OCO2)c1c(O)nc[nH]c1=O	15.8%	3.9%	-17.7%	-17.5%	4.3%	50.1µM*
COC(=O)N/N=C(\C)c1ccc(OC(F)F)cc1	30.2%	.	-3.0%[57.1 µM]	-8.1%	7.4%	-11.8%
CSc1ccc(CN2CCN(S(=O)(=O)Cc3ccccc3)CC2)cc1	?	.	5.01µM*	-12.6%	2.6%	89.1µM*
CCCCNC(=O)c1ccc2nc(-c3cccs3)c(-c3cccs3)nc2c1	13.6%[57 µM]	.	-0.8%[57.1 µM]	.	.	.
O=C(N/N=C/c1ccncc1)c1cccc(S(=O)(=O)Nc2ccc(Cl)cc2)c1	54.1%	.	-14.0%[11.4 µM]	20µM*	56.2µM*	-32.9%[59 µM]
CCNC(=S)N(Cc1cc2cc(C)c(C)cc2[nH]c1=O)C1CCCC1	10.6%	0.4%	-25.4%	-15.4%	8.2%	-4.7%
O=C(Nc1ccc(C(=O)O)cc1)/C(=C\c1ccco1)NC(=O)c1ccccc1	28.6%	?	-13.3%	-26.4%	20µM*	.
CCOC(=O)c1ccc2c(c1)[n+](CC)c(C)n2-c1ccccc1	-24.6%	6.5%	0.7%	?	-5.9%	31.6µM*
CNC(=O)c1[nH]cnc1C(=O)Nc1ccccn1	-2.3%	4.2%	?	56.2µM*	-0.4%	.
COc1ccc(C2C(C#N)=C(SCC(=O)Nc3ccc(C)cc3)NC3=C2C(=O)CC(C)(C)C3)cc1 (centres undefined)	34.7%	5.0%	-5.5%[57.1 µM]	-7.2%	?	?
COc1ccc2cc3cc(C(=O)N4CCN(c5cccc(Cl)c5)CC4)sc3nc2c1	41.2%	.	-14.0%	1.4%	.	4.5%[59 µM]
COCCN1CSC(=S)N(Cc2ccco2)C1	-29.5%	0.8%	?	-0.4%	31.6µM*	44.7µM*
O=[N+]([O-])c1ccc(O)c(/C=N/n2cnc3ccccc32)c1	-2.9%	7.7%	-21.1%	-1.1%	6.6%	11.3%[59 µM]
CCc1ccc(S(=O)(=O)c2cn(CC)c3cc(N4CCCCC4)c(F)cc3c2=O)cc1	14.1%	.	-16.2%	2.0%	.	-1.2%[59 µM]
